In ChEMBL document CHEMBL1157539, “Thousands of chemical starting points for antimalarial lead identification” (Nature, 2010) one finds Inhibition data, which are given here for 30 compounds.

What all share (format): functional
Experiment [1] relates to Plasmodium falciparum. Kind of experiment: GSK_TCMDC: Inhibition of Plasmodium falciparum 3D7 in whole red blood cells, using parasite LDH activity as an index of growth. Test compounds present at 2uM.
Experiment [2] relates to Plasmodium falciparum. The experiment is described as follows: GSK_TCMDC: Inhibition of Plasmodium falciparum Dd2 in whole red blood cells, using parasite LDH activity as an index of growth. Test compounds present at 2uM.
A further experiment has as its system HepG2. The experiment is described as follows: GSK_TCMDC: Percent inhibition of human HepG2 cell line. Test compounds present at 10uM.

With `N=C(N)NC(=O)Nc1cc(Cl)c(Cl)c(Br)c1`, the Inhibition (usually the change of the read-out against control, counted positive when it falls) in the experiment on Plasmodium falciparum [1] was determined as 99%; with Plasmodium falciparum [2] it was 99%; in the experiment on HepG2, 16%.
Turning to `COc1ccc2nccc(N3CCCN(CCNCc4ccc5c(n4)NC(=O)CS5)CC3)c2n1.Cl`, the Inhibition with Plasmodium falciparum [1] is 100%; in the experiment on Plasmodium falciparum [2] it was 10%; in the experiment on HepG2, 8%.
The matching figures for `COc1cc(CCNc2nc(NCc3ccccc3-c3ccccc3)nc(N3CCC(N)CC3)n2)ccc1O.O=C(O)C(F)(F)F`: 100%, 70% and 25%.
Regarding `COc1cccc(-c2cccc(NC(=O)C3CCN(Cc4ccc(O)cc4)CC3)c2)c1`, the Inhibition with Plasmodium falciparum [1] was found to be 97%; in the experiment on Plasmodium falciparum [2], 97%; with HepG2, 9%.
In the case of `O=C1c2ccc([N+](=O)[O-])cc2C(=O)N1c1ccc2[nH]ncc2c1`, the Inhibition in the experiment with Plasmodium falciparum [1] is reported as 87%; in the experiment with Plasmodium falciparum [2] it was 0%; in the experiment with HepG2 it was 11%.
`CCCCCCNC(=N)c1ccc(OCCCCCOc2ccc(C(=N)NCCCCCC)cc2)cc1.Cl`: the values for the Inhibition in the experiment on Plasmodium falciparum [1], in the experiment on Plasmodium falciparum [2] and with HepG2 were 97%, 98% and 55%, respectively.
The matching figures for `CCC/C=C/c1c(CNCCCNc2cc(=O)c3ccccc3[nH]2)sc(CC)c1Br.Cl`: 88%, 71% and 8%.
The matching figures for `O=C(NC(Nc1ccc([N+](=O)[O-])cc1)C(Cl)(Cl)Cl)c1ccc(Cl)cc1` (stereo not given): 98%, 94% and 21%.
The matching figures for `COc1ccc2ccccc2c1CNCCCCCCNCc1c(OC)ccc2ccccc12.Cl`: 100%, 35% and 99%.
With `CCCC(=O)NC(c1ccc(C(C)C)cc1)c1ccc2cccnc2c1O` (stereo not given), the Inhibition came to 90% in the experiment on Plasmodium falciparum [1], 37% with Plasmodium falciparum [2] and 50% in the experiment with HepG2.
The corresponding values for `O=S(=O)(c1ccc(OC(F)(F)F)cc1)C1CC2CCC(C1)N2S(=O)(=O)c1ccc(Cl)c(C(F)(F)F)c1` (stereo not given) are 100%, 95% and 1%.
The matching figures for `CCn1ncc2c(N3CCCC3=O)cc(C(=O)N[C@@H](Cc3ccccc3)[C@H](O)CNC(C)(C)c3cccc(C(F)(F)F)c3)cc21`: 98%, 99% and 10%.
The matching figures for `Cc1sc(N2CCN(C)CC2)nc1C(=O)Nc1ccc(F)cc1C(F)(F)F.O=C(O)C(F)(F)F`: 92%, 63% and 7%.
In the case of `CN1C(C)(C)CC(NC(=O)c2ccc(-c3nc4cc(Cl)c(Cl)cc4[nH]3)cc2)CC1(C)C`, the figures for the Inhibition in the experiment on Plasmodium falciparum [1], in the experiment with Plasmodium falciparum [2] and in the experiment on HepG2 were 98%, 97% and 8%, respectively.
The matching figures for `COc1ccc2[nH]ccc(=NN=Cc3ccc(Cl)cc3)c2c1`: 100%, 72% and 9%.
The corresponding values for `CN(C)CC(=O)Nc1cccc(Nc2nccc(NCC(O)c3ccccc3)n2)c1` (stereo not given) are 100%, 3% and 30%.
As for `Cn1cc(CN2CCCC(COC(c3ccccc3)c3ccccc3)C2)cn1` (stereo not given), the Inhibition in the experiment on Plasmodium falciparum [1] was 99%; in the experiment on Plasmodium falciparum [2] it was 99%; with HepG2, 24%.
As to `CCN(CC)c1nc(Nc2cc(C)ccc2C)nc(Nc2ccccc2O)n1`, the results for the Inhibition with Plasmodium falciparum [1], in the experiment on Plasmodium falciparum [2] and in the experiment with HepG2 were 100%, 99% and 0%, respectively.
The matching figures for `Cc1cccc2nc(-c3ccc(-c4cccc(CNC5CCN(C)CC5)c4)s3)[nH]c12.O=C(O)C(F)(F)F`: 98%, 73% and 21%.
As for `Fc1ccc(-c2cc3ncnc(N4CCN(CCN5CCCC5)CC4)c3s2)cc1`, the Inhibition in the experiment on Plasmodium falciparum [1] is reported as 98%; with Plasmodium falciparum [2], 40%; with HepG2 it was 25%.
The corresponding values for `Cc1[nH]c(C)c(-c2ccc(-c3ccc(C(F)(F)F)cc3C(F)(F)F)nc2)c(=O)c1Br` are 97%, 97% and 30%.
For `Cc1ccc(-c2nnc(Nc3ccc(CC(N)=O)cc3)c3ccccc23)cc1S(=O)(=O)NCC1CCCO1` (stereo not given), the Inhibition with Plasmodium falciparum [1] is on record as 83%; with Plasmodium falciparum [2], 64%; in the experiment on HepG2, 0%.
The corresponding values for `CCCCCCCN1CC[C@@H](C[C@H](N)Cc2ccnc3ccc(OC)cc23)[C@@H](CC)C1.O=C(O)C(=O)O` are 91%, 51% and 33%.
For the compound `CCCCN1CCN(CCCNc2c3ccccc3nc3ccccc23)CC1.Cl`, the Inhibition with Plasmodium falciparum [1] worked out at 100%; with Plasmodium falciparum [2], 70%; in the experiment on HepG2, 26%.
The corresponding values for `COc1ccc(Cl)cc1N1CCN(CCCNC(=O)c2ccc(-c3nc4ccc(C(F)(F)F)cc4[nH]3)c(C)c2)CC1` are 95%, 14% and 6%.
For the compound `COc1ccc(CNC2CCN(C)CC2)cc1-c1ccc(S(=O)(=O)NCCc2ccccn2)cc1.O=C(O)C(F)(F)F`, the Inhibition in the experiment with Plasmodium falciparum [1] came to 93%; in the experiment on Plasmodium falciparum [2] it was 17%; in the experiment on HepG2, 13%.
Turning to `CC(C)CC(=O)N1CCNC[C@@H]1C(=O)NCCSCc1c(F)cccc1Cl.O=C(O)C(F)(F)F`, the Inhibition is recorded as 86% in the experiment on Plasmodium falciparum [1], 3% with Plasmodium falciparum [2] and 1% with HepG2.
The matching figures for `O=C(C=Cc1ccc(Cl)c(Cl)c1)NCCCCCN1CCC(CCCNS(=O)(=O)c2ccc(Br)cc2)CC1`: 93%, 25% and 74%.
As to `O=C(NCC1CCC(C(=O)NCCc2ccc(Cl)c(Cl)c2)CC1)c1ccc(O)c(-c2ccc(Cl)c(Cl)c2)c1` (stereo not given), the Inhibition amounted to 94% in the experiment with Plasmodium falciparum [1], 12% with Plasmodium falciparum [2] and 0% with HepG2.
The matching figures for `COc1ccc(CN2CCCC(C(=O)c3ccc(C(F)(F)F)cc3)C2)c(O)c1` (stereo not given): 98%, 88% and 0%.
